Data reported in PubChem BioAssay (Tox21).
Records with an inconclusive call do not appear. Calls of active or inactive are those of the source. Calls follow the shape of the full dose curve.

How the values were obtained:
[1] = target: Acetylcholinesterase (Homo sapiens) (UniProt P22303); test: Acetylcholinesterase (AChE) small molecule antagonists: colormetric cell-based qHTS assay (AID 1347395); conditions: SH-SY5Y cells AChE activity, colorimetric (Ellman); series mostly up to 115 µM; also: nearly all actives have a fitted effect of over 30% in size
Sequence of Acetylcholinesterase (Homo sapiens) (P22303 whole entry, looked up): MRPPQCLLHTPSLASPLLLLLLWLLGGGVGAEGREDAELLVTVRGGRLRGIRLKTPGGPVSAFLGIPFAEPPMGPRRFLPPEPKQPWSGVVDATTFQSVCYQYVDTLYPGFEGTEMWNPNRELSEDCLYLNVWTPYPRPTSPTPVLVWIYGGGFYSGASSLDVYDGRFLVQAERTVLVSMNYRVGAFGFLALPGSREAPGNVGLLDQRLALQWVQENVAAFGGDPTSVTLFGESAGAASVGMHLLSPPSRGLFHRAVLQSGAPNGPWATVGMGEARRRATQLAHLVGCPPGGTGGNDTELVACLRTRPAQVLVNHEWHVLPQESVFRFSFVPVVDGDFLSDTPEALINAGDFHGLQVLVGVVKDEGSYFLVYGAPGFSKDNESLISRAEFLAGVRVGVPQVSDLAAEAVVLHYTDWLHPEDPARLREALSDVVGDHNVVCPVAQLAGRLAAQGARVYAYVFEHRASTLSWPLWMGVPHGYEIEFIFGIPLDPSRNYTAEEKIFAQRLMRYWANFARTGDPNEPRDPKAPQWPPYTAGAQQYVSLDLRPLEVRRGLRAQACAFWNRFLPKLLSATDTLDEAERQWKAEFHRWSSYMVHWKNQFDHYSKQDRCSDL
In short: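 SH-SY5Y cells, plated overnight at 37 C, were exposed to compounds for 30 min at 37 C and 5% CO2. Acetylthiocholine plus DTNB was then added, and thiocholine from endogenous AChE was quantified colorimetrically after 90 min at 37 C.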

[2] = target: Acetylcholinesterase (Homo sapiens) (UniProt P22303); test: Acetylcholinesterase (AChE) small molecule antagonists: enzyme-based qHTS assay (AID 1347397); conditions: Potency: AChE enzyme activity inhibition; outcome: AChE enzyme activity inhibition; series mostly up to 115 µM; also: nearly all actives have a fitted effect of over 55% in size
In short: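 Compound or DMSO vehicle was pin-transferred onto recombinant human AChE (50 mU/mL as dispensed) and left 30 min at room temperature. Acetylthiocholine with DTNB then started the reaction, read colorimetrically 10 min later.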

[3] = target: Acetylcholinesterase (Homo sapiens) (UniProt P22303); test: Acetylcholinesterase (AChE) small molecule antagonists: fluorescence cell-based qHTS assay (AID 1347398); conditions: SH-SY5Y cells; Potency: AChE activity; outcome: AChE activity; series mostly up to 115 µM; also: nearly all actives have a fitted effect of over 50% in size
In short: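 Using neuroblastoma SH-SY5Y cells as the enzyme source, test chemicals are preincubated 30 min at 37 C; AChE-driven acetylthiocholine cleavage is then quantified by thiocholine-dependent Thiolite Green fluorescence after 40 min at room temperature.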

[4] = target: Acetylcholinesterase (Homo sapiens) (UniProt P22303); test: Acetylcholinesterase (AChE) small molecule antagonists: enzyme-based qHTS assay with human liver microsomes (AID 1347399); conditions: Potency: qHTS inhibition; outcome: qHTS inhibition; series mostly up to 115 µM; also: nearly all actives have a fitted effect of over 60% in size
In short: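 Recombinant human AChE (50 mU/mL in the enzyme mix) and human liver microsomes (0.25 mg/mL final) were preincubated with compound and NADPH (0.25 mg/mL final) for 30 min at 37 C. Acetylthiocholine/DTNB was then added; thiocholine was read colorimetrically after 10 min at room temperature.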

Measured: Potency

CCCCCCCCO[C@@H]1O[C@H](CO)[C@@H](O)[C@H](O)[C@H]1O
inactive: all assays above

COC(=O)c1cc(Cl)ccc1OC
inactive: all assays above

COC(=O)[C@@H]1[C@H]2C[C@H]3c4[nH]c5ccccc5c4CCN3C[C@@H]2CC[C@@H]1O
inactive: all assays above
